For 30 molecules, outcome and AC50 results are on record in PubChem BioAssay (EPA / NIEHS).

Activity calls are given as the source filed them. The calls were made as follows: active = hit-call score of the fitted dose curve at least 0.9, where 1 is the maximum; inconclusive = response in the unintended direction; inactive = score below 0.9.

A word on the AC50: it is the midpoint of the concentration-response curve, whichever way the signal moves.

The target in the experiment is Estrogen receptor (Homo sapiens) (UniProt P03372). Briefly: OT_ER_ERaERa_1440: Odyssey Thera (OT) 24-hour HEK293T Protein-Complementation Assay for Estrogen Receptor-alpha/-alpha Homodimer (AID 2283349).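 Also: hits raise fluorescence above DMSO for agonists and antagonists alike.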 As for the experimental part: OT_ER_ERaERa_1440 is a cell-based assay that uses HEK293T, a human kidney cell line, with measurements taken at 24 hours after chemical dosing in a 384-well plate.OT_ER_ERaERa_1440 is one of one assay component(s) measured or calculated from the OT_ER_ERaERa_1440 assay. It is designed to make measurements of protein fragment complementation, a form of binding reporter, as detected with fluorescence intensity signals by Protein-fragment Complementation technology.Data from the assay component OT_ER_ERaERa_1440 was analyzed into 1 assay endpoint. This assay endpoint, OT_ER_ERaERa_1440, was analyzed in the positive analysis fitting direction relative to DMSO as the negative control and baseline of activity. Using a type of binding reporter, measures of receptor for gain-of-signal activity can be used to understand the binding at the pathway-level as they relate to the gene ESR1. Furthermore, this assay endpoint can be referred to as a primary readout, because the performed assay has only produced 1 assay endpoint. To generalize the intended target to other relatable targets, this assay endpoint is annotated to the nuclear receptor intended target family, where the subfamily is steroidal.
Sequence of Estrogen receptor (Homo sapiens) (P03372 whole entry, looked up, the tested form may be a part): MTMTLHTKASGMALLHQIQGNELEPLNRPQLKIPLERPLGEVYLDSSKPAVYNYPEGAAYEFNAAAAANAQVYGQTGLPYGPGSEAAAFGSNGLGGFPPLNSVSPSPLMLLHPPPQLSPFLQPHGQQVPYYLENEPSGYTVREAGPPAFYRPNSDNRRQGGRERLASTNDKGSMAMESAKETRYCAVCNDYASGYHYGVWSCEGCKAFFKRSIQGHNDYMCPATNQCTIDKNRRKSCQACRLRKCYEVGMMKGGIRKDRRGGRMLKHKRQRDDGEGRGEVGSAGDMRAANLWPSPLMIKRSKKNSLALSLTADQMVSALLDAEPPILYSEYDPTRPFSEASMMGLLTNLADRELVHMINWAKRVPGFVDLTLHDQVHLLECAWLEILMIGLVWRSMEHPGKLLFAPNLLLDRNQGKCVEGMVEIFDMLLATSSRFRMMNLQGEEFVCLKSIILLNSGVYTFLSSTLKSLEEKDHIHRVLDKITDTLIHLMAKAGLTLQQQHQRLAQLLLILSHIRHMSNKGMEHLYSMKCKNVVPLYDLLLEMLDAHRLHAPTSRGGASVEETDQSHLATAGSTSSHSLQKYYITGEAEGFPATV
Protein-fragment complementation assay, or PCA, is a method for the identification and quantification of protein-protein interactions. In the PCA, the proteins of interest ("bait" and "prey") are each covalently linked to fragments of a third protein (e.g. DHFR, which acts as a "reporter"). Interaction between the bait and the prey proteins brings the fragments of the reporter protein in close proximity to allow them to form a functional reporter protein whose activity can be measured. The OT ER alpha / ER alpha assay is a homodimer PCA of the ligand binding domain (amino acids 310-547) of human ER alpha stably expressed in HEK293T cells. […] Fluorescent signal in the basal state of the assay is very low and is primarily punctuate and cytoplasmic. Modulation of this assay is quantified as an increase in mean fluorescence intensity in the nucleus (for agonists) or in the nucleus and cytoplasm (antagonists) relative to vehicle controls, and can be quantified on a high content imaging device or a laser scanning cytometer. The latter instrument is favored for this assay because of the rapid mode of data acquisition, the ability to acquire data from the entire cell population in a well (as opposed to a fraction of the well on the high content devices) and the larger dynamic range typically achieved with this instrument. To assess sensitivity of the ER alpha/ER alpha LBD assay to ligand, cells were treated with the ER agonist 17 beta-estradiol (E2) in 10-point concentration- response format for 24 hours and monitored response on a laser scanning plate cytometer (Acumen eX3; TTP Lab Tech).
Regarding `CC[C@H](C)C(=O)O[C@H]1C[C@@H](C)C=C2C=C[C@H](C)[C@H](CC[C@@H]3C[C@@H](O)CC(=O)O3)[C@H]21`, the result was inactive. With `COc1cccc(-c2ccc(/C=C\CN3CCCCCC3)cc2Cl)c1`, the outcome was inactive. With `CCC(C)(C)C(=O)O[C@H]1C[C@@H](C)C=C2C=C[C@H](C)[C@H](CC[C@@H]3C[C@@H](O)CC(=O)O3)[C@H]21`, the call was inactive.

As to `CC(C)=CCCC(C)=CC=O`, the call was inactive. Take `CC(C)CCO`: the molecule was called inactive.

Regarding `CCOC(=O)COc1ccc2c(c1)CC(NCC(O)c1cccc(Cl)c1)CC2` (stereo not given), the molecule was classed as inactive. For the molecule `O=c1[nH]c2ccc(S(=O)CCN3CCC(Cc4ccc(F)cc4)CC3)cc2o1` (stereo not given), the molecule was classed as inactive.

Regarding `CC(C)=CCCC(C)CCO` (stereo not given), the result was inactive. On the same count and under the same terms, with `C=CC(=C)CCC=C(C)C` the entry was “inactive”. As to `O=P(OC(CCl)CCl)(OC(CCl)CCl)OC(CCl)CCl`, the result was inactive.

For the molecule `O=C(NS(=O)(=O)/C=C/c1ccccc1)c1ccc(F)cc1Cl`, the result was inactive. For `COC(=O)c1c(Cl)c(Cl)c(C(=O)OC)c(Cl)c1Cl`, the molecule was called inactive.

Take `CCCCC(CC)COC(=O)CCCCCCCCC(=O)OCC(CC)CCCC` (stereo not given): the AC50 was 12.1 µM (active).

Regarding `Cn1c(=O)cc(Oc2ccc(F)cc2F)c2cnc(NCC(C)(C)O)nc21`, the AC50 is 50 µM (active). For the molecule `Cn1cnc([N+](=O)[O-])c1Sc1ncnc2nc[nH]c12`, the molecule was classed as inactive. `O=c1n(CC2CO2)c(=O)n(CC2CO2)c(=O)n1CC1CO1` (stereo not given): the result was inactive. With `O=C(O)c1cccc(Oc2ccccc2)c1`, the molecule was classed as inactive. The same measure, in the same setting: with `CC[C@H]1CC[C@H](NCc2cc3c(cc2OC)[C@H]2C[C@H]2C(=O)N3C)[C@H](c2ccccc2)N1` the entry was “inactive”; with `COC(=O)c1ccccc1O`, “inactive”.

With `CC/C(=C\C(=N/O)C(N)=O)C(C)[N+](=O)[O-]` (stereo not given), the call was inactive. Regarding `COc1ccc2sc(C(=O)Nc3nnn[nH]3)c(OC(C)C)c2c1`, the molecule was called inactive.

For `C=CCCCCCCCCC(=O)O`, the outcome was inactive. For the molecule `COc1ccc(-n2nc(C(F)F)cc2-c2ccc(S(C)=O)cc2)cc1` (stereo not given), the result was inactive. On to `CCn1nc(Cc2ccccc2)cc1C1CCN(C[C@H]2C[C@H](N(C)[C@@H](C(=O)O)C(C)C)C[C@@H]2c2cccc(F)c2)CC1`, for which the molecule was classed as inactive. Regarding `COC(=O)CC(=O)OC`, the molecule was called inactive. For `Nc1ccc(Nc2ccccc2)cc1`, the molecule was called inactive. `Cc1ccc(S(=O)(=O)O)cc1C`: the outcome was inactive.

Consider `CCCCCCCCO`, for which the call was inactive. For the molecule `Cc1ccc(N)cc1O`, the outcome was inactive. With `CCCC(=O)OCC`, the molecule was called inactive.
